# Inconclusive results are not listed. A call without a number means that no potency is given here. Activity calls are given as the source filed them. Calls come from the whole dose curve; as a rule, active = well fitted inhibition curve with a large enough effect; inconclusive = small, poorly fitted or top-dose-only effect; inactive = flat fitted curve, though single readings scatter.
# Test system: astro (control astrocytes)
# Experiment: Drug repurposing screens with cells derived from glioblastoma tumor samples (AID 1345199); note: nearly all actives have a fitted effect of over 40% in size
# Settings: viability, ATP luminescence, 48 h; series mostly up to 45.9 µM
# Protocol: CD133+ cells were isolated from GBM patient biopsies and cultured as neurospheres. Neurospheres from four patients were used to screen the NCATS pharmaceutical collection (NPC) library of approved drugs and bioactive compounds. […] The neurospheres were incubated with drugs for 48 hours in 1536-well format, then assayed with an ATP content cell viability assay. […] These hits were cherry picked to confirm activity in the four original GBM lines screened plus three other slower growing GMB lines (unable to yield enough cells for a full primary screen). Variable activities of the confirmed primary hits in the different GBM patient lines were observed. The patient line 206 responded to the greatest number of compounds and line 923 responded to the least amount of active compounds.
# Potency is the fitted concentration of half-maximal effect.
row,Structure (SMILES),Potency
1,NCCCC(O)(P(=O)(O)O)P(=O)(O)O,inactive
2,COc1cnc(NS(=O)(=O)c2ccc(N)cc2)nc1,inactive
3,Cc1noc(NS(=O)(=O)c2ccc(N)cc2)c1C,inactive
4,CC(C)OC(=O)C(C(=O)OC(C)C)=C1SC=CS1,inactive
5,CCN[C@H]1C[C@H](C)S(=O)(=O)c2sc(S(N)(=O)=O)cc21,inactive
6,CCN(CC)CCn1c(=O)c(Cc2ccc(OC)cc2)nc2ccccc21,inactive
7,COc1c(N2CCNC(C)C2)c(F)cc2c(=O)c(C(=O)O)cn(C3CC3)c12 (stereo not given),inactive
8,COc1cc2c(Nc3ccc(Br)cc3F)ncnc2cc1OCC1CCN(C)CC1,14.1 µM (active)
9,Cn1nnc2c(C(N)=O)ncn2c1=O,inactive
10,C[C@@H]1CN(c2c(F)c(N)c3c(=O)c(C(=O)O)cn(C4CC4)c3c2F)C[C@H](C)N1,inactive
11,CC[C@H](C)C(=O)O[C@H]1C[C@@H](C)C=C2C=C[C@H](C)[C@H](CC[C@@H]3C[C@@H](O)CC(=O)O3)[C@H]21,0.447 µM (active)
12,CS(=O)(=O)c1ccc([C@@H](O)[C@@H](CO)NC(=O)C(Cl)Cl)cc1,inactive
13,COc1ccccc1OCC(O)COC(N)=O (stereo not given),inactive
14,OC(Cn1cncn1)(Cn1cncn1)c1ccc(F)cc1F,inactive
15,CC(C)(Sc1cc(C(C)(C)C)c(O)c(C(C)(C)C)c1)Sc1cc(C(C)(C)C)c(O)c(C(C)(C)C)c1,inactive
16,COC(c1ccccc1)(c1ccccc1)[C@H](Oc1nc(C)cc(C)n1)C(=O)O,inactive
17,Nc1nc(F)nc2c1ncn2[C@@H]1O[C@H](CO)[C@@H](O)[C@@H]1O,inactive
18,NC(=O)c1cccnc1,inactive
19,C[C@]12C=CC(=O)C=C1CC[C@@H]1[C@@H]2C(=O)C[C@@]2(C)[C@H]1CC[C@]2(O)C(=O)CO,inactive
20,Cc1onc(-c2ccccc2Cl)c1C(=O)N[C@@H]1C(=O)N2[C@@H]1SC(C)(C)[C@@H]2C(=O)O,inactive

row,Structure (SMILES),Potency
1,O=S(=O)(O)CCS,inactive
2,CNS(=O)(=O)Cc1ccc2[nH]cc(CCN(C)C)c2c1,inactive
3,COCCCOc1cc(C[C@@H](C[C@H](N)[C@@H](O)C[C@H](C(=O)NCC(C)(C)C(N)=O)C(C)C)C(C)C)ccc1OC,inactive
4,COc1ccc2c(c1)c(CC(=O)OCC(=O)O)c(C)n2C(=O)c1ccc(Cl)cc1,inactive
5,CNCC[C@H](Oc1cccc2ccccc12)c1cccs1,28.2 µM (active)
6,CC(C)(C)NC(=O)[C@H]1CC[C@H]2[C@@H]3CC[C@H]4NC(=O)C=C[C@]4(C)[C@H]3CC[C@]12C,inactive
7,CC(C(=O)O)c1ccc2c(c1)CC(=O)c1ccccc1S2 (stereo not given),inactive
8,CCOC(=O)[C@H](CCc1ccccc1)N[C@H]1CS[C@H](c2cccs2)CN(CC(=O)O)C1=O,inactive
9,C[C@@H]1C[C@H]2[C@@H]3CCC4=CC(=O)C=C[C@]4(C)[C@@]3(Cl)[C@@H](O)C[C@]2(C)[C@@]1(OC(=O)c1ccco1)C(=O)CCl,inactive
10,Nc1nc(=S)c2[nH]cnc2[nH]1,inactive
11,CO[C@@]12[C@H](COC(N)=O)C3=C(C(=O)C(C)=C(N)C3=O)N1C[C@@H]1N[C@@H]12,inactive
12,CCN(C)C(=O)Oc1cccc([C@H](C)N(C)C)c1,inactive
13,CN(C)c1ccc(C(=C2C=CC(=[N+](C)C)C=C2)c2ccc(N(C)C)cc2)cc1,2.51 µM (active)
14,CCC(=O)O[C@]1(C(=O)SCF)[C@H](C)C[C@H]2[C@@H]3C[C@H](F)C4=CC(=O)C=C[C@]4(C)[C@@]3(F)[C@@H](O)C[C@@]21C,inactive
15,Cc1oc(=O)oc1CN1CCN(c2cc3c(cc2F)c(=O)c(C(=O)O)c2n3C(C)S2)CC1 (stereo not given),inactive
16,Cc1cccc(N(C)C(=S)Oc2ccc3ccccc3c2)c1,inactive
17,CC(C)(C#N)c1cc(Cn2cncn2)cc(C(C)(C)C#N)c1,inactive
18,C[C@@H](NCCCc1cccc(C(F)(F)F)c1)c1cccc2ccccc12,22.4 µM (active)
19,Nc1[nH]c(=O)ncc1F,inactive
20,Cn1c(=O)c2c(ncn2CC(O)CO)n(C)c1=O (stereo not given),inactive
